# Shown are actives, neighbours in structure and some others; about 1.3% of the full set was active somewhere.
# Gli-Sufu block: Gli-Sufu pathway antagonists, primary screen, luciferase luminescence, Sufu-KO-LIGHT cells, uHTS | Sufu-KO-LIGHT fibroblasts, Gli luciferase reporter luminescence | inhibition, % at 5 µM | 340,000 compounds, 0.74% hits | AID 588413, 2011;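 active = inhibition above about 55%, limit read from the data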;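 also: 0% = DMSO-treated cells and 100% = wells with medium but no cells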
# SRC1 inh: SRC1 coactivator transcriptional activity inhibitors, primary screen, cell-based, luminescence; Nuclear receptor coactivator 1 (Homo sapiens), Q15788; HEK293 GAL4-SRC1 luciferase reporter; inhibition, % at 3.6 µM; 360,000 compounds, 0.12% hits; AID 588354, 2011;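 active = inhibition above the campaign mean plus 3 SD, with each screening campaign given its own cutoff, cut at about 60% in these data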;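 also: 0% = DMSO treated cells and 100% = gossypol at 36 µM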
# COUP-TFII inh: NR2F2 transcriptional activity inhibitors, primary screen, cell-based, luciferase reporter, HEK293T, luminescence; COUP transcription factor 2 (Homo sapiens), P24468; HEK293T NGFI-A luciferase reporter; 370,000 compounds, 0.7% hits; inhibition, % at 8.6 µM;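 active = inhibition above a per-plate cutoff, mean inhibition of test wells between control levels plus 3 SD, cut at about 38% in these data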;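 also: cells cotransfected with COUP-TFII expression vector driving the NGFI-A reporter; 0% = median of COUP-TF2 test wells and 100% = reporter-only cells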
# NCOA3 inh: SRC3 coactivator transcriptional activity inhibitors, primary screen, cell-based, luminescence. Nuclear receptor coactivator 3 (Homo sapiens), Q9Y6Q9. HEK293 GAL4-SRC3 luciferase reporter. inhibition, % at 3.6 µM. 360,000 compounds, 0.17% hits;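 active = inhibition above a per-campaign cutoff, the mean of all compounds plus 3 SD, cut at about 60% in these data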;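 also: 0% = DMSO-treated cells and 100% = gossypol-treated cells at 36 µM; higher means less SRC3-driven luciferase light from the GAL4 reporter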
# LRH-1 inv ag: LRH-1 (NR5A2) inverse agonists, primary screen, cell-based, luminescence, HEK293T, StAR-luciferase reporter. LRH-1 transfected, 24 h. inhibition, % at 3.6 µM. AID 602396, 2012. Nuclear receptor subfamily 5 group A member 2 (Homo sapiens), O00482. 360,000 compounds, 0.13% hits;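 active = inhibition above the mean inhibition of all tested compounds plus 3 SD, cut at about 73% in these data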;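 also: 0% = DMSO wells and 100% = reporter-only cells lacking LRH-1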
# NCOA2 inhibitor: inhibition of GAL4-SRC2 driven luciferase reporter, primary screen, SRC2 inhibitor project, cell-based, luminescence; Nuclear receptor coactivator 2 (Homo sapiens), Q15596; HEK293 GAL4-SRC2 luciferase reporter; inhibition, % at 9 µM; 370,000 compounds, 0.17% hits;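 active = inhibition above the mean inhibition of all tested compounds plus 3 SD, set per campaign, cut at about 52% in these data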;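 also: 0% = DMSO treated cells and 100% = cells given Gossypol at 36 µM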
# Gli-Sufu confirm: Gli-SUFU pathway antagonists, confirmation, single concentration, luciferase luminescence, Sufu-KO-LIGHT cells | shares compounds with Gli-Sufu block | 2,500 compounds, 40% hits | Gli luciferase reporter | inhibition, % at 5 µM;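 active = mean inhibition at 5 µM reaching about 45%, limit read from the data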;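 also: plate controls were DMSO-treated cells for no effect and wells lacking cells for full effect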
# SufuKO cytotox: cytotoxicity in Sufu-KO-LIGHT cells, confirmation, cytotoxicity control for Gli-SUFU antagonist project, cell-based, ATP luminescence, single concentration; shares compounds with Gli-Sufu block; cytotoxicity, % at 5 µM; 2,500 compounds, 32% hits; AID 651994, 2013;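 active = mean cytotoxicity at 5 µM above about 25%, limit read from the data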;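 also: cells exposed to compound overnight for roughly 16 to 18 hours; plate controls were DMSO wells with cells for no effect and medium without cells for full effect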
# Wnt3a cs: Wnt3a reporter signal inhibition, confirmation, counter-screen for Gli-SUFU antagonist project, Wnt-LIGHT cells, luminescence, single concentration; shares compounds with Gli-Sufu block; Wnt3a-driven luciferase reporter; inhibition, % at 6.25 µM; 2,500 compounds, 20% hits;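 active = mean inhibition above about 25%, limit read from the data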
# * hit, by the source's call; / = not tested or not shown.
SMILES,Gli-Sufu block,SRC1 inh,COUP-TFII inh,NCOA3 inh,LRH-1 inv ag,NCOA2 inhibitor,Gli-Sufu confirm,SufuKO cytotox,Wnt3a cs
COC(=O)[C@@]12CCCCC3=C1N(CCC3)C(=O)[C@H]2CC(=O)NCc1cccc(C(F)(F)F)c1,/,/,11.8,/,/,-0.5,/,/,/
CC(=O)Nc1ccc(NC(=O)Nc2ccccc2C)cc1,75.6*,-13.2,-18.4,-14.2,-15.8,-23.3,26.5,-2.2,-43.8
Cc1ccc(C)c(NC(=O)C2CCN(S(=O)(=O)c3ccc4c(c3)NC(=O)CO4)CC2)c1,60.4*,14.4,-2.6,11.5,0.0,6.7,17.9,10.6,-31.6
COC(=O)[C@]1(CNC(=O)C(F)(F)F)CC(=O)N(C)[C@@H]1c1ccccc1,/,/,-3.9,/,/,-16.6,/,/,/
COc1cccc2cc3c(nc12)C[C@@H]1CCCC(=O)N2CCC[C@@]12C3,/,/,-16.1,/,/,/,/,/,/
CCCc1nnc(NC(=O)CCC(=O)NCc2ccccc2Cl)s1,55.0*,-0.9,-0.1,-4.2,-26.5,-8.3,9.4,14.6,-13.7
Cn1c(Cc2cccs2)nnc1SCC(=O)Nc1ccc2c(c1)OCO2,/,/,-16.1,/,/,19.0,/,/,/
CCn1c(=NC(=O)CS(=O)(=O)c2ccc(F)cc2)sc2cccc(OC)c21,47.5,-4.0,-2.8,3.5,-7.6,-33.1,/,/,/
c1ccc(SCCCCN2CCOCC2)cc1,50.2,-28.1,-38.7,-14.1,7.0,-39.8,16.5,27.1*,-13.6
CCOC(=O)CNC(=O)N(C)[C@H]1C[C@H]2c3[nH]c4c(-c5cccc(C)c5)cccc4c3CCN2C(=O)[C@H]1[C@H](C)O,/,/,-8.2,/,/,8.5,/,/,/
C=CCNC1=C(Cl)C(=O)c2ccccc2C1=O,55.7*,-1.6,-17.5,-0.5,2.5,-14.8,30.2,5.2,78.7*
N#CCCCc1cn(-c2ccc(-c3noc4c3C(=O)N(CC(=O)N3CCOCC3)CC4)cc2)nn1,/,/,-0.2,/,/,-21.7,/,/,/
Cc1ccc(-c2nc(-c3ccccc3)no2)c(Cl)c1,67.4*,32.2,32.3,31.9,17.0,23.4,68.9*,79.5*,102.5*
CCCCN(C)C(=O)CSc1nnc(-c2cccnc2)n1C1CCCCC1,/,/,16.2,/,/,2.0,/,/,/
CCC(=O)N1CCc2cc(S(=O)(=O)CCC(=O)Nc3ccc(C(C)=O)cc3)ccc21,58.7*,-25.2,15.0,-16.9,8.7,-15.0,19.4,0.0,15.6
O=S(=O)(c1ccc(Br)cc1)c1nc(-c2ccco2)oc1NCC1CCCO1 (centres undefined),61.8*,-10.5,15.9,10.3,11.4,-21.9,20.6,15.0,6.4
CCOC(=O)c1ccc(N2C(=O)c3n[nH]c(-c4ccco4)c3C2c2cccc([N+](=O)[O-])c2)cc1 (centres undefined),99.4*,10.7,2.4,5.2,2.6,9.1,16.9,3.9,-21.3
C=CCN1C(=O)[C@H](CC(=O)NCc2cccc(C(F)(F)F)c2)[C@@]2(C(=O)OCC)CCCC=C12,/,/,-1.0,/,/,-12.9,/,/,/
COc1ccc(C=Nn2c(-c3ccc(F)cc3)n[nH]c2=S)c(OC)c1OC,/,/,-15.9,/,/,19.2,/,/,/
COc1cc(C(=O)NC2CCN(C)CC2)ccc1Nc1ncc2c(n1)N(CCc1ccccc1)CCC(=O)N2C,75.2*,-29.3,-90.4,23.1,42.0,-115.3,67.3*,2.8,-13.2
Cc1cc(O)c(C(=O)/C=C/c2cccc([N+](=O)[O-])c2)c(=O)o1,5.6,-6.1,-4.9,5.1,18.6,-36.6,/,/,/

# Source: PubChem BioAssay
